Among all 3,400 compounds or so, about 840 (25%) were called active. Inconclusive results (about 11%) are left out. Not all results are given here. Results with a measured potency or affinity are listed apart. Values without a mark were called inactive.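 Rule for the calls: active = fitted half-maximal concentration of signal decrease at or below twice the sample's top tested concentration; inconclusive = flat curve between -70 and -30 percent, or poor fit; inactive = flat within 30 percent, signal rise, or potency above limit.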

The record followed here is PubChem BioAssay AID1259418 (Broad Institute, 2018).

This assay in a line: T. gondii growth inhibition with IFN-gamma, dose response, cell-based, ME49Luc, HeLa, luciferase, 72 h (AID 1259418). Particulars: T. gondii ME49Luc in IFN-y HeLa, stronger effect = lower value, -100% = high-dose IFN-γ control wells; at 19.5 µM unless noted.
For `COc1ccc(-c2nc(N3CCN(c4cc(Cl)ccc4C)CC3)c3ccccc3n2)cc1`, the max activity was 23.2% [at 1.35 µM]. For the compound `Cc1ccccc1-c1nc(CN2CCN(C(=O)NC3CCCCC3)CC2)c(C)o1`, the max activity was -12% [at 0.35 µM]. For `Cc1cccc(-c2nc(Cn3nnc(-c4nc(-c5ccc(C(F)(F)F)cc5)no4)c3C)c(C)o2)c1` the value was -7.24% [at 0.16 µM]. For `Cc1ccc(C)c(N2CCN(c3nc(-c4ccc(Cl)cc4)nc4ccccc34)CC2)c1` the value was 16.9%; for `O=S(=O)(c1ccc2c(c1)CCCC2)N1CCC2(CC1)NCCN=C2NCc1ccc2c(c1)OCO2`, 10.2%; for `CC(C)Cc1ccc(S(=O)(=O)N2CCC3(CC2)NCCN=C3NCc2ccc3c(c2)OCO3)cc1`, 12.4% [at 10 µM]. In the case of `Cc1ccc(S(=O)(=O)N2CCC3(CC2)NCCN=C3NCc2ccc3c(c2)OCO3)c(C)c1`, the max activity was -18.3%.

As to `COc1ccccc1NC(=O)COc1nc(C)nc2ccccc12`, the max activity was 14.7%.

Consider `COc1ccc(S(=O)(=O)N2CCC[C@@H]2C(=O)NCCc2csc(C)n2)cc1OC`, for which the max activity was 10.7% [at 10 µM]. With `O=C(Cc1ccccc1)N1CCC2(CC1)CC(N1CCCC1)CO2` (stereo not drawn) the figure was 17.6% [at 2.6 µM]. For `CC(C)CCNC(=O)Cn1c(=O)c(S(=O)(=O)c2ccccc2)cc2ccccc21` the value was -14% [at 0.16 µM]; for `COc1cccc(CCC(=O)Nc2ccc3c(c2)CCC(=O)N3C)c1`, 3.19%. `COc1ccc(CC(=O)Nc2ccc3c(c2)CCC(=O)N3C)cc1Cl`: the max activity is 7.75% [at 10 µM]. `CN1C(=O)CCc2cc(NC(=O)c3cccc(C(F)(F)F)c3)ccc21`: the max activity is 6.55% [at 0.68 µM]. Turning to `CN1C(=O)CCc2cc(NC(=O)Cc3c(F)cccc3Cl)ccc21`, the max activity is -7.19% [at 5 µM]. Consider `CCN1C(=O)CCc2cc(NC(=O)Cc3ccc(Cl)cc3)ccc21`, for which the max activity is 8.3% [at 2.6 µM]. `COCC(=O)Nc1ccc2c(c1)CCC(=O)N2C`: the max activity is 6.56% [at 0.16 µM]. As for `CN1C(=O)CCc2cc(NC(=O)C3CC3)ccc21`, the max activity is -5.59% [at 0.16 µM].

`CCN1C(=O)CCc2cc(NC(=O)Cc3ccc(OC)cc3)ccc21`: the max activity is 7.03% [at 2.6 µM]. As for `COc1cc(OC)c(NC(=O)Nc2ccc(-c3nc(-c4ccccc4)co3)cc2)cc1Cl`, the max activity is 24.2%. With `CCOC(=O)CSc1nc(NCCc2ccc(OC)c(OC)c2)c2ccccc2n1` the figure was 24.2% [at 0.68 µM]; with `Cc1ccc(-c2nc(CN3CCN(C(=O)Nc4ccccc4C(F)(F)F)CC3)c(C)o2)cc1`, 15.9% [at 0.16 µM].

As for `O=C(Nc1ccc(-c2nc(-c3ccccc3)co2)cc1)c1ccc2c(c1)OCO2`, the max activity was 22.1% [at 0.35 µM]. For `COc1ccc(OC)c(NC(=O)Nc2ccc(-c3nc(-c4ccc(C)cc4C)co3)cc2)c1` the value was 12.1% [at 0.35 µM]; for `COc1cccc(-c2nc3c(s2)CN(C(=O)Nc2ccc(Br)cc2)CC3)c1`, 6.77%; for `Cc1ccc(-c2nc(Cn3nnc(-c4nc(-c5ccc(OCC(C)C)cc5)no4)c3C)c(C)o2)cc1`, 21.2% [at 0.16 µM].

In the case of `CCOC(=O)C1CCN(S(=O)(=O)c2cc(-c3nc(C(C)(C)C)cs3)cs2)CC1`, the max activity is 7.71% [at 0.68 µM]. On to `CN1C(=O)CCc2cc(NC(=O)c3ccsc3)ccc21`, for which the max activity is 74.1% [at 10 µM]. As to `CN1C(=O)CCc2cc(NC(=O)c3ccncc3)ccc21`, the max activity is -16.2% [at 2.6 µM].

As to `Cc1ccc(-c2coc(-c3ccc(NC(=O)c4ccc(Br)o4)cc3)n2)cc1`, the max activity is 38% [at 2.6 µM]. For `O=C(Nc1ccc(-c2nc(-c3ccccc3)co2)cc1)Nc1cccc(F)c1` the value was 13.5%; for `Cc1nc(-c2ccc(F)cc2)sc1-c1ccc(SCCN2CCCCCC2)nn1`, 9.96%; for `COc1ccc(CC(=O)Nc2ccc(-c3nc(-c4ccc(C)cc4)co3)cc2)cc1`, 16.4% [at 0.35 µM].

Regarding `COc1ccc(-c2ccc(OCCNC(=O)c3sc(-c4ccccc4)nc3C)nn2)cc1`, the max activity was 13.2% [at 0.16 µM]. With `O[C@H](CNC[C@@H](O)[C@H]1CCc2cc(F)ccc2O1)[C@@H]1CCc2cc(F)ccc2O1` the figure was -7.92% [at 0.3 µM]; with `CNc1ncc(CN(C)C(=O)c2csc(C)n2)cn1`, 20.8%; with `Cc1ccc2c(c1)cc(S(=O)(=O)c1ccccc1)c(=O)n2CC(=O)NCc1ccccc1Cl`, 7.82% [at 0.68 µM]. Turning to `O=C(NCCc1csc(-c2ccccc2)n1)[C@H]1CSCN1C(=O)Cc1cccs1`, the max activity is 12.6%. Turning to `COc1ccc(C(=O)Nc2ccc(-c3nc(-c4cc(C)ccc4C)co3)cc2)cc1OC`, the max activity is 9.52% [at 0.35 µM]. As for `Cc1ccc(-c2coc(-c3ccc(NC(=O)Nc4ccc(F)cc4F)cc3)n2)cc1`, the max activity was 92.1%. Regarding `COc1ccc(C)cc1NC(=O)Nc1ccc(-c2nc(-c3ccc(C)cc3C)co2)cc1`, the max activity was 20.4%. For the compound `Cc1ccc(C)c(-c2coc(-c3ccc(NC(=O)c4ccccc4)cc3)n2)c1`, the max activity is 11.8% [at 2.6 µM].

For `COc1cc(C(=O)Nc2ccc(-c3nc(-c4ccc(C)cc4C)co3)cc2)cc(OC)c1OC`, the max activity is 27.4% [at 5 µM].

Take `O=C(Nc1ccc(-c2nc(-c3ccccc3)co2)cc1)Nc1cc(F)ccc1F`: the max activity is 10.9% [at 2.6 µM]. Take `COc1ccccc1NC(=O)Nc1ccc(-c2nc(-c3cc(C)ccc3C)co2)cc1`: the max activity is 9.93% [at 0.16 µM]. As to `COc1ccc(C(=O)Nc2ccc(-c3nc(-c4ccc(C)cc4C)co3)cc2)cc1OC`, the max activity was 45%. Take `COC(=O)c1ccc(NC(=O)Nc2ccc(-c3nc(-c4ccccc4)co3)cc2)cc1`: the max activity is 75.7% [at 10 µM]. For `Cc1nc(CCNC(=O)C2CCN(C(=O)c3ccc(Br)o3)CC2)cs1` the value was 9.93% [at 5 µM].
